Results on nine compounds are retold here after PubChem BioAssay (NCI).

What all share (experiment): NCI-60 one-dose screen, 48 h (100 = growth as untreated, 0 = no growth, -100 = all killed)
In one assay the test system is SR leukemia. The conditions noted are these: 10 µM unless noted.
A further assay relates to RPMI-8226 leukemia. The following applies: 10 µM unless noted.
The subject of a further assay is OVCAR-8 ovarian. The conditions noted are these: 10 µM unless noted.
The test system of another assay is OVCAR-5 ovarian. The conditions noted are these: 10 µM unless noted.
Another assay has as its system OVCAR-4 ovarian. The following applies: 10 µM.
The subject of the next assay is SK-OV-3 ovarian. The conditions noted are these: 10 µM unless noted.
Another assay concerns IGROV1 ovarian. The conditions noted are these: 10 µM unless noted.
The test system of another assay is HS 578T breast. The conditions noted are these: 10 µM unless noted.
The next assay relates to NCI/ADR-RES ovarian. The conditions noted are these: 10 µM unless noted.
Another assay deals with T-47D breast. The following applies: 10 µM unless noted.
The subject of another assay is MDA-MB-435 melanoma. The following applies: 10 µM unless noted.
The subject of another assay is SW-620 colon. The following applies: 10 µM unless noted.
Another assay has as its system MCF7 breast. The following applies: 10 µM unless noted.
In a further assay the test system is HCT-116 colon. The conditions noted are these: 10 µM unless noted.
For another assay, the system named is HCC-2998 colon. The following applies: 10 µM unless noted.
Another assay relates to KM12 colon. The following applies: 10 µM unless noted.
In the next assay the test system is OVCAR-3 ovarian. The following applies: 10 µM unless noted.
For another assay, the system named is BT-549 breast. The following applies: 10 µM unless noted.

This is part of a sample that, as a whole, favours compounds with a hit. Of some 83,000 tested, about 20% had one in any assay.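 How to read the values: 0–100, growth inhibition (40 = 60% inhibited); 0, no net growth; -100 to 0, cell death (-40 = 40% of starting cells died; -100 = all dead).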 Values without a mark were called inactive. The source made the active and inactive calls. The calls were made as follows: active = growth percent below 10; inactive = the rest.

In the case of `c1ccc2c(c1)CN(CCCN1CCOCC1)C2`, the growth is 97.8% with SR leukemia; 95.5% in the assay on RPMI-8226 leukemia; 102% with OVCAR-8 ovarian; 99.1% in the assay on OVCAR-5 ovarian; 102% with OVCAR-4 ovarian; 102% in the assay on SK-OV-3 ovarian. Further, the growth is 101% with IGROV1 ovarian; 109% with HS 578T breast; 98.7% in the assay on NCI/ADR-RES ovarian; 101% in the assay on T-47D breast; 98.2% in the assay on MDA-MB-435 melanoma; 107% with SW-620 colon. In addition, the growth in the assay on MCF7 breast is 94.6%; in the assay on HCT-116 colon it was 97.9%; in the assay on HCC-2998 colon, 98.6%; in the assay with KM12 colon, 102%.
Take `COc1cc2c(cc1OCCCN1CCN(CCCOc3cc4c(cc3OC)C(=O)N3C[C@H](F)C[C@H]3C=N4)CC1)N=C[C@@H]1C[C@@H](F)CN1C2=O`: the growth with SR leukemia is -23.4% (active); with RPMI-8226 leukemia it was -3.68% (active); in the assay with OVCAR-8 ovarian, 24.4%; with OVCAR-5 ovarian it was 9.91% (active); in the assay with OVCAR-4 ovarian, 1.26% (active); with SK-OV-3 ovarian, 36.1%. Besides, the growth in the assay on IGROV1 ovarian is 12.4%; in the assay with OVCAR-3 ovarian, 5.75% (active); in the assay on T-47D breast it was 13.4%; in the assay on BT-549 breast, -68.5% (active); in the assay on MDA-MB-435 melanoma, -24.9% (active); with SW-620 colon it was -19.1% (active). Besides, the growth in the assay on MCF7 breast was 6.75% (active); in the assay on HCT-116 colon it was 8.44% (active); in the assay with HCC-2998 colon, -13.1% (active); in the assay with KM12 colon, -20% (active).
On to `O=C1NC(=O)C(Cc2ccccc2)(Cc2ccccc2)N1`, for which the growth with SR leukemia was 104%; with RPMI-8226 leukemia, 91%; with OVCAR-8 ovarian, 104%; in the assay on OVCAR-5 ovarian, 110%; with OVCAR-4 ovarian, 91.2%; with SK-OV-3 ovarian, 98.1%. Also, the growth with IGROV1 ovarian was 115%; with OVCAR-3 ovarian, 98.9%; in the assay with NCI/ADR-RES ovarian it was 101%; with BT-549 breast it was 90.4%; with MDA-MB-435 melanoma it was 96.4%; in the assay on SW-620 colon it was 101%. Also, the growth in the assay with MCF7 breast is 96.2%; in the assay with HCC-2998 colon it was 104%.
As to `COc1cc(C)cc2oc3oc(=O)c(-c4nc5ccccc5s4)cc3c(=O)c12`, the growth in the assay with SR leukemia was 105%; with RPMI-8226 leukemia, 94.1%; with OVCAR-8 ovarian it was 86.4%; in the assay with OVCAR-5 ovarian, 89.7%; with OVCAR-4 ovarian, 96.7%; in the assay on SK-OV-3 ovarian it was 111%. The growth was 83.2% with IGROV1 ovarian; 85.3% in the assay with OVCAR-3 ovarian; 94.4% with NCI/ADR-RES ovarian; 91.2% in the assay with T-47D breast; 95.3% with MDA-MB-435 melanoma; 83.9% with SW-620 colon. Also, the growth with MCF7 breast is 84.7%; in the assay on HCT-116 colon, 93.4%; in the assay on HCC-2998 colon, 109%; in the assay on KM12 colon, 93.1%.
As for `CCN(CCO)CCC(=O)c1ccc([N+](=O)[O-])cc1`, the growth is 107% in the assay on SR leukemia; 104% in the assay with RPMI-8226 leukemia; 101% in the assay with OVCAR-8 ovarian; 116% in the assay with OVCAR-5 ovarian; 103% in the assay on OVCAR-4 ovarian; 107% in the assay on SK-OV-3 ovarian. The growth is 108% in the assay on IGROV1 ovarian; 101% with HS 578T breast; 102% in the assay with NCI/ADR-RES ovarian; 90.6% with T-47D breast; 111% in the assay with MDA-MB-435 melanoma; 113% with SW-620 colon. The growth was 98.6% in the assay with MCF7 breast, 112% with HCT-116 colon, 97.4% in the assay with HCC-2998 colon and 102% with KM12 colon.
On to `OC(c1ccc(Cl)cc1)(c1ccc(Cl)cc1)C(O)(c1ccc(Cl)cc1)c1ccc(Cl)cc1`, for which the growth in the assay on SR leukemia is 25.9%; in the assay on RPMI-8226 leukemia it was 30.8%; in the assay on OVCAR-8 ovarian, 56.8%; with OVCAR-5 ovarian, 71.7%; in the assay on OVCAR-4 ovarian, 44.8%; in the assay on SK-OV-3 ovarian it was 35.9%. Besides, the growth in the assay on IGROV1 ovarian was 19.6%; in the assay with OVCAR-3 ovarian, 40.7%; with T-47D breast, 32.9%; in the assay on MDA-MB-435 melanoma, 29.3%; with SW-620 colon it was 44.4%; with MCF7 breast, 49.7%. In addition, the growth in the assay with HCT-116 colon was 7.19% (active); in the assay on HCC-2998 colon, 48.6%; in the assay with KM12 colon, 24.2%.
As for `CC1=C/C(=C(\c2cc(C)c(O)c(C(=O)O)c2)c2c(Cl)cccc2Cl)C=C(C(=O)O)C1=O`, the growth with SR leukemia is 102%; with RPMI-8226 leukemia it was 102%; with OVCAR-8 ovarian, 100%; in the assay on OVCAR-5 ovarian it was 106%; in the assay on OVCAR-4 ovarian it was 108%; in the assay with SK-OV-3 ovarian, 93.3%. Moreover, the growth is 101% in the assay on IGROV1 ovarian; 99.2% in the assay with HS 578T breast; 99.9% with NCI/ADR-RES ovarian; 98.3% in the assay on T-47D breast; 99.3% in the assay with BT-549 breast; 108% in the assay on MDA-MB-435 melanoma. The growth is 110% in the assay on SW-620 colon, 105% in the assay on HCT-116 colon, 110% in the assay with HCC-2998 colon and 103% in the assay with KM12 colon.
In the case of `Fc1ccc(NC(=S)c2ccccc2)cc1`, the growth in the assay with SR leukemia was 102%; in the assay on RPMI-8226 leukemia it was 89%; with OVCAR-8 ovarian, 102%; with OVCAR-5 ovarian, 94.5%; with OVCAR-4 ovarian, 100%; with SK-OV-3 ovarian it was 117%. Further, the growth was 106% with IGROV1 ovarian; 101% in the assay with HS 578T breast; 108% in the assay with NCI/ADR-RES ovarian; 96.4% in the assay on T-47D breast; 90.3% in the assay with BT-549 breast; 98% in the assay on MDA-MB-435 melanoma. The growth in the assay with SW-620 colon is 102%; in the assay on MCF7 breast, 93.9%; in the assay with HCT-116 colon, 103%; with HCC-2998 colon, 116%; in the assay with KM12 colon it was 100%.
On to `Nc1cc(C(=O)O)[nH]c(=S)n1`, for which the growth in the assay with SR leukemia is 94.2%; with RPMI-8226 leukemia it was 95%; in the assay on OVCAR-8 ovarian, 101%; with OVCAR-5 ovarian, 96.1%; with OVCAR-4 ovarian it was 105%; in the assay with SK-OV-3 ovarian it was 115%. Besides, the growth was 95.4% with IGROV1 ovarian; 98.1% in the assay on HS 578T breast; 100% in the assay with NCI/ADR-RES ovarian; 105% with T-47D breast; 69.1% in the assay on BT-549 breast; 98% with MDA-MB-435 melanoma. Besides, the growth in the assay with SW-620 colon was 101%; in the assay with MCF7 breast, 96.2%; in the assay with HCT-116 colon, 100%; with HCC-2998 colon, 95.3%; in the assay with KM12 colon, 98.9%.
